Measured values: PubChem BioAssay AID1159580 (chemical genetic matrix, 2015)
The whole screen tested about 5,500 compounds, of which about 2,000 (36%) were called active. About 18% were inconclusive and are not listed. Cut-off read from the data, not from the text of the source: active = normalized growth mostly below about 0.91 (no sharp cut-off); inconclusive = no clear call, values can overlap the other calls; inactive = mostly above about 0.92. Some of the results follow.

Experiment: chemical genetic growth profiling, strain panel (AID 1159580);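 note: tested at 20 µM; growth read once vehicle control cultures reached saturation at 30 °C; 1 = growth at the plate median or of vehicle wells; lower values mean less growth of the strain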
Conditions: growth OD
[1] = S. cerevisiae deletion strains, locus YAL013W, strain DEP1, stronger effect = lower value
[2] = S. cerevisiae deletion strains, locus YBR229C, strain ROT2, stronger effect = lower value
[3] = S. cerevisiae deletion strains, locus YDL101C, strain DUN1, stronger effect = lower value
[4] = S. cerevisiae deletion strains, locus YDL134C, strain PPH21, stronger effect = lower value
[5] = S. cerevisiae deletion strains, locus YDR150W, strain NUM1, stronger effect = lower value
[6] = S. cerevisiae deletion strains, locus YEL061C, strain CIN8, stronger effect = lower value
[7] = S. cerevisiae deletion strains, locus YGR078C, strain PAC10, stronger effect = lower value
[8] = S. cerevisiae deletion strains, locus YHR030C, strain SLT2, stronger effect = lower value
[9] = S. cerevisiae deletion strains, locus YHR087W, strain rtc3, stronger effect = lower value
[10] = S. cerevisiae deletion strains, locus YJL187C, strain SWE1, stronger effect = lower value
[11] = S. cerevisiae deletion strains, locus YJR043C, strain POL32, stronger effect = lower value
[12] = S. cerevisiae deletion strains, locus YJR075W, strain HOC1, stronger effect = lower value
[13] = S. cerevisiae deletion strains, locus YKL190W, strain CNB1, stronger effect = lower value
[14] = S. cerevisiae deletion strains, locus YLR039C, strain RIC1, stronger effect = lower value
[15] = S. cerevisiae deletion strains, locus YLR058C, strain SHM2 (second series), stronger effect = lower value
[16] = S. cerevisiae deletion strains, locus YLR085C, strain ARP6, stronger effect = lower value
[17] = S. cerevisiae deletion strains, locus YLR262C, strain YPT6, stronger effect = lower value
[18] = S. cerevisiae deletion strains, locus YML094W, strain GIM5, stronger effect = lower value
[19] = S. cerevisiae deletion strains, locus YMR219W, strain ESC1, stronger effect = lower value
[20] = S. cerevisiae deletion strains, locus YMR263W, strain SAP30, stronger effect = lower value
[21] = S. cerevisiae deletion strains, locus YNL153C, strain GIM3, stronger effect = lower value
[22] = S. cerevisiae deletion strains, locus YNL298W, strain CLA4 (second series), stronger effect = lower value
[23] = S. cerevisiae deletion strains, locus YNL322C, strain KRE1, stronger effect = lower value
[24] = S. cerevisiae deletion strains, locus YNR030W, strain Alg12, stronger effect = lower value
[25] = S. cerevisiae deletion strains, locus YOL006C, strain TOP1, stronger effect = lower value
[26] = S. cerevisiae deletion strains, locus YPL241C, strain CIN2, stronger effect = lower value
[27] = S. cerevisiae deletion strains, locus YPR135W, strain CTF4, stronger effect = lower value
[28] = S. cerevisiae deletion strains, locus YGR229C, strain SMI1, stronger effect = lower value
[29] = S. cerevisiae deletion strains, locus YPL055C, strain LGE1, stronger effect = lower value
[30] = S. cerevisiae strains, strain wild type, stronger effect = lower value
[31] = S. cerevisiae deletion strains, locus YMR307W, strain GAS1, stronger effect = lower value

Measured: normalized growth

FC(F)(F)c1cccc(CSc2n[nH]c(=S)s2)c1
active: [1] 0.774 | [2] 0.479 | [3] 0.522 | [4] 0.883 | [6] 0.861 | [7] 0.427 | [9] 0.592 | [10] 0.51 | [11] 0.791 | [12] 0.31 | [13] 0.887 | [14] 0.706 | [15] 0.797 | [16] 0.593 | [19] 0.606 | [20] 0.763 | [21] 0.533 | [22] 0.787 | [23] 0.873 | [24] 0.824 | [25] 0.409 | [26] 0.833 | [27] 0.638
inactive: [5] 0.903 | [8] 0.728 | [17] 0.838 | [18] 0.914

O=[N+]([O-])c1ccccc1SCc1n[nH]c(=S)n1-c1cccc(C(F)(F)F)c1
inactive: [1] 0.973 | [2] 0.991 | S. cerevisiae deletion strains, locus YCL061C, strain MRC1, stronger effect = lower value 0.989 | [3] 1 | [4] 1.01 | [5] 1.01 | [6] 0.969 | [7] 0.967 | [28] 0.994 | [8] 1.04 | [9] 1.01 | [11] 0.999 | [12] 1.02 | [13] 0.974 | [14] 0.988 | [15] 0.996 | [16] 0.87 | [17] 1.01 | [18] 0.967 | [19] 0.992 | [20] 1 | [21] 1.03 | [22] 0.932 | [23] 0.97 | [24] 0.94 | [25] 0.886 | [29] 0.99 | [26] 0.985 | [27] 1.13 | [30] 0.975

S=c1[nH]nc(SCCSc2n[nH]c(=S)s2)s1
inactive: [1] 0.969 | [2] 1.04 | [3] 0.947 | [4] 0.993 | [5] 1.03 | [6] 1.02 | [7] 0.952 | [28] 0.987 | [8] 1.1 | [9] 1.02 | [11] 1.02 | [12] 1.06 | [14] 1 | [15] 0.989 | [16] 0.945 | [17] 1.16 | [18] 0.988 | [19] 0.969 | [20] 0.994 | [31] 1 | [21] 1 | [22] 0.963 | [23] 0.987 | [24] 0.989 | [29] 0.965 | [26] 0.984 | [27] 1.02 | [30] 0.988
active: [10] 0.93

O=[N+]([O-])c1cnc(Sc2nnc(SCc3cccc(C(F)(F)F)c3)s2)s1
active: S. cerevisiae deletion strains, locus YAR019C, strain CDC15, stronger effect = lower value 0.098 | S. cerevisiae deletion strains, locus YBL105C, strain PKC1, stronger effect = lower value 0.0818 | S. cerevisiae deletion strains, locus YBR135W, strain CKS1, stronger effect = lower value 0.0984 | S. cerevisiae deletion strains, locus YBR136W, strain MEC1, stronger effect = lower value 0.0945 | S. cerevisiae deletion strains, locus YBR160W, strain CDC28, stronger effect = lower value 0.0963 | S. cerevisiae deletion strains, locus YDL017W, strain CDC7, stronger effect = lower value 0.0822 | S. cerevisiae deletion strains, locus YDL028C, strain MPS1, stronger effect = lower value 0.111 | [3] 0.107 | S. cerevisiae deletion strains, locus YDL108W, strain KIN28, stronger effect = lower value 0.0971 | S. cerevisiae deletion strains, locus YDL132W, strain cdc53, stronger effect = lower value 0.0889 | S. cerevisiae deletion strains, locus YDL214C, strain PRR2, stronger effect = lower value 0.106 | S. cerevisiae deletion strains, locus YDR052C, strain DBF4, stronger effect = lower value 0.0805 | S. cerevisiae deletion strains, locus YDR054C, strain cdc34, stronger effect = lower value 0.0921 | S. cerevisiae deletion strains, locus YDR226W, strain ADK1, stronger effect = lower value 0.0971 | S. cerevisiae deletion strains, locus YDR477W, strain SNF1, stronger effect = lower value 0.101 | S. cerevisiae deletion strains, locus YER123W, strain YCK3, stronger effect = lower value 0.111 | S. cerevisiae deletion strains, locus YER133W, strain GLC7, stronger effect = lower value 0.107 | S. cerevisiae deletion strains, locus YFL009W, strain cdc4, stronger effect = lower value 0.102 | S. cerevisiae deletion strains, locus YFL029C, strain CAK1, stronger effect = lower value 0.098 | S. cerevisiae deletion strains, locus YFR003C, strain YPI1, stronger effect = lower value 0.0893 | S. cerevisiae deletion strains, locus YFR019W, strain FAB1, stronger effect = lower value 0.106 | S. cerevisiae deletion strains, locus YFR028C, strain CDC14, stronger effect = lower value 0.0995 | S. cerevisiae deletion strains, locus YGR040W, strain KSS1, stronger effect = lower value 0.0976 | S. cerevisiae deletion strains, locus YGR052W, strain FMP48, stronger effect = lower value 0.101 | S. cerevisiae deletion strains, locus YGR092W, strain DBF2, stronger effect = lower value 0.0989 | [8] 0.131 | S. cerevisiae deletion strains, locus YHR079C, strain IRE1, stronger effect = lower value 0.0953 | S. cerevisiae deletion strains, locus YHR082C, strain KSP1, stronger effect = lower value 0.13 | S. cerevisiae deletion strains, locus YHR205W, strain SCH9, stronger effect = lower value -0.0106 | S. cerevisiae deletion strains, locus YIL147C, strain SLN1, stronger effect = lower value 0.102 | S. cerevisiae deletion strains, locus YJL095W, strain BCK1, stronger effect = lower value 0.118 | S. cerevisiae deletion strains, locus YJL128C, strain PBS2, stronger effect = lower value 0.0978 | S. cerevisiae deletion strains, locus YJL157C, strain FAR1, stronger effect = lower value 0.0837 | S. cerevisiae deletion strains, locus YJR016C, strain ILV3, stronger effect = lower value 0.0869 | S. cerevisiae deletion strains, locus YJR066W, strain TOR1 (second series), stronger effect = lower value 0.0917 | S. cerevisiae deletion strains, locus YJR066W, strain TOR1, stronger effect = lower value 0.122 | S. cerevisiae deletion strains, locus YKL048C, strain ELM1, stronger effect = lower value 0.111 | S. cerevisiae deletion strains, locus YKL067W, strain YNK1, stronger effect = lower value 0.105 | S. cerevisiae deletion strains, locus YKL101W, strain HSL1, stronger effect = lower value 0.1 | S. cerevisiae deletion strains, locus YKL193C, strain SDS22, stronger effect = lower value 0.0958 | S. cerevisiae deletion strains, locus YKL203C, strain TOR2, stronger effect = lower value 0.111 | S. cerevisiae deletion strains, locus YLR113W, strain HOG1, stronger effect = lower value 0.127 | S. cerevisiae deletion strains, locus YLR133W, strain CKI1, stronger effect = lower value 0.0966 | S. cerevisiae deletion strains, locus YLR403W, strain SFP1, stronger effect = lower value -0.00531 | S. cerevisiae deletion strains, locus YML070W, strain DAK1, stronger effect = lower value 0.103 | S. cerevisiae deletion strains, locus YMR001C, strain CDC5, stronger effect = lower value 0.0974 | S. cerevisiae deletion strains, locus YMR205C, strain PFK2 (second series), stronger effect = lower value 0.101 | S. cerevisiae deletion strains, locus YMR277W, strain FCP1, stronger effect = lower value 0.0974 | S. cerevisiae deletion strains, locus YNL006W, strain LST8, stronger effect = lower value 0.0863 | S. cerevisiae deletion strains, locus YNL020C, strain ARK1, stronger effect = lower value 0.109 | S. cerevisiae deletion strains, locus YNL161W, strain CBK1, stronger effect = lower value 0.0953 | S. cerevisiae deletion strains, locus YNL183C, strain NPR1, stronger effect = lower value 0.093 | S. cerevisiae deletion strains, locus YNL207W, strain RIO2, stronger effect = lower value 0.0918 | S. cerevisiae deletion strains, locus YNL222W, strain SSU72, stronger effect = lower value 0.1 | S. cerevisiae deletion strains, locus YNL307C, strain MCK1 (second series), stronger effect = lower value 0.108 | S. cerevisiae deletion strains, locus YOL078W, strain AVO1, stronger effect = lower value 0.0995 | S. cerevisiae deletion strains, locus YOL136C, strain PFK27, stronger effect = lower value 0.0976 | S. cerevisiae deletion strains, locus YOR061W, strain CKA2, stronger effect = lower value 0.0984 | S. cerevisiae deletion strains, locus YOR119C, strain RIO1, stronger effect = lower value 0.105 | S. cerevisiae deletion strains, locus YOR231W, strain MKK1, stronger effect = lower value 0.0992 | S. cerevisiae deletion strains, locus YOR329C, strain SCD5, stronger effect = lower value 0.0854 | S. cerevisiae deletion strains, locus YPL031C, strain PHO85, stronger effect = lower value 0.103 | S. cerevisiae deletion strains, locus YPL153C, strain RAD53, stronger effect = lower value 0.0944 | S. cerevisiae deletion strains, locus YPL204W, strain HRR25, stronger effect = lower value 0.107 | S. cerevisiae deletion strains, locus YPL209C, strain IPL1, stronger effect = lower value 0.0842 | S. cerevisiae deletion strains, locus YPL256C, strain CLN2, stronger effect = lower value 0.133 | S. cerevisiae deletion strains, locus YPR025C, strain CCL1, stronger effect = lower value 0.0989 | S. cerevisiae deletion strains, locus YPR106W, strain ISR1, stronger effect = lower value 0.0861 | S. cerevisiae deletion strains, locus YPR111W, strain DBF20, stronger effect = lower value 0.0999 | S. cerevisiae deletion strains, strain NNK1, stronger effect = lower value 0.0942 | S. cerevisiae deletion strains, strain TSCII, stronger effect = lower value 0.102

CC1C(=O)N(C)C(=O)c2nc[nH]c21 (centres undefined)
inactive: [1] 0.997 | S. cerevisiae deletion strains, locus YAL040C, strain CLN3, stronger effect = lower value 0.993 | S. cerevisiae deletion strains, locus YCL061C, strain MRC1 (second series), stronger effect = lower value 1 | [5] 1.01 | S. cerevisiae deletion strains, locus YDR363W, strain ESC2, stronger effect = lower value 0.998 | S. cerevisiae deletion strains, locus YER002W, strain NOP16, stronger effect = lower value 1 | [28] 0.992 | [31] 0.991 | S. cerevisiae deletion strains, locus YNL128W, strain TEP1, stronger effect = lower value 1 | S. cerevisiae deletion strains, locus YNL175C, strain NOP13, stronger effect = lower value 1 | S. cerevisiae deletion strains, locus YNL197C, strain WHI3, stronger effect = lower value 0.989 | S. cerevisiae deletion strains, locus YNL224C, strain SQS1, stronger effect = lower value 1 | [23] 0.992 | S. cerevisiae deletion strains, locus YOR083W, strain WHI5 (second series), stronger effect = lower value 1.02 | [26] 1

Cc1nn(C)c(C)c1NS(=O)(=O)c1cc(Cl)sc1Cl
inactive: [1] 1 | [2] 1.03 | [3] 1.05 | [4] 1.02 | [5] 0.956 | [6] 1.03 | [7] 1.01 | [8] 1.04 | [9] 1.03 | [10] 1.02 | [11] 1.01 | [12] 1.02 | [14] 1 | [15] 1.03 | [16] 1.03 | [17] 0.993 | [18] 1.01 | [19] 1.01 | [20] 0.914 | [21] 1.04 | [22] 1.04 | [23] 1.01 | [24] 1.01 | [29] 1.01 | [26] 1.01 | [27] 1.14 | [30] 1.02
